Test results from PubChem BioAssay (Tox21).
Several values for one entry are separate records, joined by “and”; a condition that tells them apart may be missing. Identical values can stand only once. Results filed as inconclusive are left out. Where a structure was tested more than once in an assay, its records may differ in their call. Activity calls are given as the source filed them. Unless noted, calls follow the shape of the dose curve; as a rule, active = well fitted curve in the direction sought with a large enough effect in the repeat runs; inconclusive = weak or mixed curves; inactive = no such curve, though single readings can be large; an effect the other way counts as inactive or inconclusive.

How the values were obtained:
[1] = qHTS assay to test for compound auto fluorescence at 460 nm (blue) in HEK293 cell free culture (AID 720681)
Method in brief: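 Blue fluorescence (Ex 405/Em 460 nm, triamterene-equivalent) was read immediately after pin transfer of compound or DMSO into medium (DMEM, 10% FBS) without cells.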

[2] = qHTS assay to test for compound auto fluorescence at 535 nm (green) in HEK293 cell free culture (AID 720682)
Method in brief: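 No cells present: wells hold DMEM supplemented with 10% FBS, into which compound or vehicle is pinned. Green emission is then recorded (485 nm excitation, 535 nm emission) and scaled to fluorescein.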

[3] = qHTS assay to test for compound auto fluorescence at 590 nm (red) in HEK293 cell free culture (AID 720683)
Method in brief: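 Red-channel autofluorescence of compounds in culture medium (DMEM, 10% FBS), no cells, measured at 540/590 nm. Rose Bengal sodium is the reference fluorophore for equivalence.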

[4] = qHTS assay to test for compound auto fluorescence at 460 nm (blue) in HepG2 cells (AID 720687)
Method in brief: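 Blue-channel autofluorescence (Ex/Em 405/460 nm, triamterene-equivalent) was measured after 1 hr compound exposure at 37 C, 5% CO2. Cells were HepG2, plated overnight at 37 C in MEM plus 10% FBS.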

[5] = biological target: Glucocorticoid receptor (Homo sapiens) (UniProt P04150); test: qHTS assay to identify small molecule agonists of the glucocorticoid receptor (GR) signaling pathway (AID 720691; active = well fitted activation curve with a large enough effect in the signal ratio in the repeat runs, not every such curve was filed as active; the % refers to the signal ratio)
Method in brief: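 Steps: seed GR-bla HeLa cells, incubate 4 h at 37 C/5% CO2; pin-transfer DMSO-dissolved compounds; incubate 18 h at 37 C; add LiveBLAzer B/G FRET substrate; after 2 h at room temperature, measure fluorescence.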

[6] = qHTS assay to identify small molecule antagonists of the glucocorticoid receptor (GR) signaling pathway - cell viability counter screen (AID 720693); also: nearly all actives have a fitted effect of over 55% in size; also: potency is read from the fitted curve at half-maximal effect
[7] = qHTS assay for identifying genotoxic compounds that show differential cytotoxicity against isogenic chicken DT40 cell lines with known DNA damage response pathways - wild type cell line (AID 743012); also: nearly all actives have a fitted effect of over 60% in size; also: potency is read from the fitted curve at half-maximal effect
Method in brief: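 Cytotoxicity in repair-proficient parental chicken DT40 cells serves as the comparator for Rad54/Ku70- and Rev3-deficient lines. Cells were exposed to compounds for 40 h at 37 C/5% CO2, and ATP-based luminescence (CellTiter-Glo) measured viability.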

[8] = qHTS assay for identifying genotoxic compounds that show differential cytotoxicity against isogenic chicken DT40 cell lines with known DNA damage response pathways - Rev3 mutant cell line (AID 743014); also: nearly all actives have a fitted effect of over 55% in size; also: potency is read from the fitted curve at half-maximal effect
[9] = qHTS assay for identifying genotoxic compounds that show differential cytotoxicity against isogenic chicken DT40 cell lines with known DNA damage response pathways - Rad54/Ku70 mutant cell line (AID 743015); also: nearly all actives have a fitted effect of over 60% in size; also: potency is read from the fitted curve at half-maximal effect
[10] = qHTS assay to identify small molecule antagonists of the androgen receptor (AR) signaling pathway using the MDA cell line - cell viability counter screen (AID 743041; also: nearly all actives have a fitted effect of over 45% in size; also: potency is read from the fitted curve at half-maximal effect)
Method in brief: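 Viability read by CellTiter-Fluor fluorescence in the same wells as the antagonist screen, added after 15.5 h of a 16 h, 37C exposure. Human breast carcinoma MDA-kb2 AR-luc cells, compounds co-dosed with agonist R1881.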

[11] = qHTS assay to identify small molecule antagonists of the thyroid receptor (TR) signaling pathway - cell viability counter screen (AID 743064); also: nearly all actives have a fitted effect of over 50% in size; also: potency is read from the fitted curve at half-maximal effect
Method in brief: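 Rat GH3 pituitary tumor cells stably expressing two TR response elements driving luciferase were plated, rested 4 h, then dosed with library compounds and T3 (1 nM final). After 23.5 h at 37 °C, CellTiter-Fluor was added for 30 min and fluorescence recorded.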

[12] = qHTS assay to test for compound auto fluorescence at 590 nm (red) in HepG2 cell free culture (AID 720684)
Method in brief: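 Cell-free; medium MEM + 10% FBS; compound or DMSO added by pintool; read Ex 540/Em 590 nm; Rose Bengal sodium as red reference fluorophore.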

[13] = qHTS assay to test for compound auto fluorescence at 460 nm (blue) in HepG2 cell free culture (AID 720685)
Method in brief: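 Cell-free plates of MEM plus 10% FBS received 23 nL compound or DMSO vehicle; blue-channel (405/460 nm) intensity scored against triamterene as reference fluorophore.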

[14] = qHTS assay to test for compound auto fluorescence at 535 nm (green) in HepG2 cell free culture (AID 720686)
[15] = qHTS assay to identify small molecule antagonists of the androgen receptor (AR) signaling pathway - cell viability counter screen (AID 743033; also: nearly all actives have a fitted effect of over 45% in size; also: potency is read from the fitted curve at half-maximal effect)
[16] = biological target: Glucocorticoid receptor (Homo sapiens) (UniProt P04150); test: qHTS assay to identify small molecule antagonists of the glucocorticoid receptor (GR) signaling pathway (AID 720692; active = well fitted inhibition curve with a large enough effect in the signal ratio in the repeat runs, not every such curve was filed as active; the % refers to the signal ratio; also: potency is read from the fitted curve at half-maximal effect)
Method in brief: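 Antagonism was scored as loss of dexamethasone-driven (5 nM final) reporter signal in HeLa cells bearing a glucocorticoid response element–beta-lactamase construct, after 18 h compound exposure at 37 C and 2 h FRET substrate loading.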

[17] = biological target: Androgen receptor (Homo sapiens) (UniProt P10275); test: qHTS assay to identify small molecule antagonists of the androgen receptor (AR) signaling pathway (AID 743035; active = well fitted inhibition curve with a large enough effect in the signal ratio in the repeat runs, not every such curve was filed as active; the % refers to the signal ratio; also: potency is read from the fitted curve at half-maximal effect)
Method in brief: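 Steps: seed AR-UAS-bla GripTite HEK293 cells, incubate 4 h at 37C; pin in test compound, then add agonist R1881; incubate 16 h at 37C; add LiveBLAzer B/G FRET substrate, 2 h at room temperature; read fluorescence.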

[18] = biological target: Androgen receptor (Homo sapiens) (UniProt P10275); test: qHTS assay to identify small molecule agonists of the androgen receptor (AR) signaling pathway (AID 743036; active = well fitted activation curve with a large enough effect in the signal ratio in the repeat runs, with a control signal flat, not every such curve was filed as active; the % refers to the signal ratio)
Method in brief: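 Quantitative HTS of the Tox21 10K library in HEK293 cells bearing a stably integrated UAS-controlled beta-lactamase reporter. Compound exposure lasted 16 h at 37C. Reporter activity was detected by FRET substrate fluorescence after 2 h at room temperature.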

[19] = biological target: Androgen receptor (Homo sapiens) (UniProt P10275); test: qHTS assay to identify small molecule agonists of the androgen receptor (AR) signaling pathway using the MDA cell line (AID 743040; also: nearly all actives have a fitted effect of over 20% in size)
Method in brief: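 Luciferase agonist assay: 16 h compound exposure at 37C without CO2 in MDA-kb2 AR-luc cells, whose MMTV promoter responds to both AR and GR. Luminescence measured after 30 min room-temperature incubation with ONE-Glo.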

Measured: Potency

Chain of Glucocorticoid receptor (Homo sapiens) (P04150 whole entry, looked up): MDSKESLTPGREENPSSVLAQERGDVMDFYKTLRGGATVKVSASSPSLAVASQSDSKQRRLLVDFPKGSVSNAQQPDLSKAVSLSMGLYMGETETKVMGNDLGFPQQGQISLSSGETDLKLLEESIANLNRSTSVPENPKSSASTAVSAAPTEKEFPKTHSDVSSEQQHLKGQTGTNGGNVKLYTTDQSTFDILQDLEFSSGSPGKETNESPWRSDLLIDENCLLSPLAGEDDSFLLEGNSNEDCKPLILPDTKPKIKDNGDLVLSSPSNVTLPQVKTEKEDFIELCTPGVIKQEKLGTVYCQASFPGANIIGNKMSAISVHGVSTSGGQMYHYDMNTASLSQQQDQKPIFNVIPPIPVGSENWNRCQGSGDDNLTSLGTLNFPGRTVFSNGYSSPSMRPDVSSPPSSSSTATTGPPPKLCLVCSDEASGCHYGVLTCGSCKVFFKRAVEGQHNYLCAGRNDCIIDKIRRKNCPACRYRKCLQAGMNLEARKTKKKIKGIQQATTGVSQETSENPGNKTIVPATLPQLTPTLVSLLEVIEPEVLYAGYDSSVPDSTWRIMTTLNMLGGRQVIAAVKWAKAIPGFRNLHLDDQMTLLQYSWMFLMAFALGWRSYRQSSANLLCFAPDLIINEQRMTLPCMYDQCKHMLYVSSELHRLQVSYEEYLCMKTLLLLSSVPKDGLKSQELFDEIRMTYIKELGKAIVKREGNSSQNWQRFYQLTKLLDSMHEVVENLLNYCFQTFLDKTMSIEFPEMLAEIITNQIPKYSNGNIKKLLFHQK
Chain of Androgen receptor (Homo sapiens) (P10275 whole entry, looked up): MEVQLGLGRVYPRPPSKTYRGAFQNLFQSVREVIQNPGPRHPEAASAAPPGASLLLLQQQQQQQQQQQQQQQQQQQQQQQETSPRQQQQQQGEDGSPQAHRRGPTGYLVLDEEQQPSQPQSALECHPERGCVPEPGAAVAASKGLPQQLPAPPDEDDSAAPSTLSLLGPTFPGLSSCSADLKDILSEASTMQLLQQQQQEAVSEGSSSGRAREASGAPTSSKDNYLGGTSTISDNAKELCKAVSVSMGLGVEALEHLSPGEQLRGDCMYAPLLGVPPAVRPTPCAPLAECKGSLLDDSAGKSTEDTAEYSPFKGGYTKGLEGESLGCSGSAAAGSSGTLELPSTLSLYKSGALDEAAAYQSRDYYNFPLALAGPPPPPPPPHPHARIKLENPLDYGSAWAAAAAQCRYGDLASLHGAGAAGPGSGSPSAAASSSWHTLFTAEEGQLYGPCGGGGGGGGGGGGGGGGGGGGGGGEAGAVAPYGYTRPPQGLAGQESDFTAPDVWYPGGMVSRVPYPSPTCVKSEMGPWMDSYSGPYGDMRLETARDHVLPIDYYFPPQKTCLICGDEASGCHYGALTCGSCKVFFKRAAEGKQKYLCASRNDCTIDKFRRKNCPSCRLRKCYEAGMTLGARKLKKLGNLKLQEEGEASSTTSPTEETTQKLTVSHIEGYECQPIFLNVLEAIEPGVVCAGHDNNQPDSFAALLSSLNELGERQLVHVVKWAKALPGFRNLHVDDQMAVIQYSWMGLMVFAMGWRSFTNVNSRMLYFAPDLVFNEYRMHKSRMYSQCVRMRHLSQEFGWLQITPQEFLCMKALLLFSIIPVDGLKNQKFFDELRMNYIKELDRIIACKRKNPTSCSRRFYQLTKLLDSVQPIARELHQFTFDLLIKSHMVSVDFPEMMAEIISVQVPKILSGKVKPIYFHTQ

Nc1ccccc1N
active: [7] 3.86 µM | [8] 31.4 µM and 10.3 µM | [9] 62.6 µM and 9.15 µM
inactive: [1] | [2] | [3] | [4] | [5] | [6] | [10] | [11]

CC(C)=CCCC(C)CCO (centres undefined)
active: [7] 61.1 µM
inactive and 27.3 µM (active): [9]
not listed: [5] | [8] | [16] | [17] | [18] | [19]
inactive: all other assays above

Clc1nc(Cl)c(Cl)c(Cl)c1Cl
active: [16] 15.6 µM and 24.5 µM
not listed: [1] | [8] | [15] | [17] | [18] | [19]
inactive: all other assays above

CNCCCC12CCC(c3ccccc31)c1ccccc12
active: [7] 10.6 µM and 6.86 µM | [8] 21.1 µM and 12.2 µM | [9] 13.3 µM and 6.86 µM | [10] 61.1 µM | [11] 11.9 µM and 4.86 µM
not listed: [15] | [17] | [18] | [19]
inactive: all other assays above

CC(=O)O[C@]1(C(C)=O)CC[C@H]2[C@@H]3C=C(Cl)C4=CC(=O)[C@@H]5C[C@@H]5[C@]4(C)[C@H]3CC[C@@]21C
inactive and 54.4 µM (active): [11]
active: [7] 13.3 µM and 12.2 µM and 19.3 µM | [9] 23.7 µM and 7.69 µM and 21.7 µM
inactive and 19.5 µM (active): [15]
inactive: [1] | [2] | [3] | [13] | [14] | [4] | [10]

S=C(NC1CCCCC1)NC1CCCCC1
inactive and 61.1 µM (active): [8] | [9]
active: [15] 19.1 µM
not listed: [12] | [13] | [17] | [18] | [19]
inactive: all other assays above

Cc1cccc([N+](=O)[O-])c1C
not listed: [5] | [8] | [15] | [16]
inactive: all other assays above

Nc1ccc(S(=O)(=O)Nc2cnc3ccccc3n2)cc1
not listed: [17] | [18] | [19]
inactive: all other assays above

O=C(Nc1ccc(Cl)cc1)Nc1ccc(Cl)c(Cl)c1
active: [6] 4.77 µM and 7.73 µM and 6.92 µM | [7] 3.35 µM and 6.08 µM and 2.73 µM | [8] 2.66 µM and 4.31 µM and 2.17 µM | [9] 2.66 µM and 5.42 µM and 2.17 µM | [15] 3.38 µM and 1.94 µM and 3.89 µM | [17] 6.01 µM and 4.36 µM | [10] 24.3 µM | [11] 4.22 µM and 3.44 µM
inactive: [1] | [2] | [3] | [12] | [13] | [14] | [4] | [19]

CCCC(=O)O
not listed: [12] | [17] | [18] | [19]
inactive: all other assays above

Nc1ccc(Nc2ccccc2)cc1
active: [7] 30.6 µM | [9] 54.5 µM and 43.3 µM | [11] 60.4 µM and 30.6 µM and 34.4 µM
not listed: [8] | [16] | [17] | [18] | [19]
inactive: all other assays above

Nc1ncnc2nc[nH]c12
not listed: [6] | [8] | [11] | [15] | [17] | [18] | [19]
inactive: all other assays above

O=C(COc1ccc(Cl)cc1)N1CCN(Cc2ccc3c(c2)OCO3)CC1
active: [7] 29.8 µM | [8] 16.8 µM and 54.5 µM | [9] 48.6 µM
not listed: [5] | [13] | [16] | [17] | [18] | [19]
inactive: all other assays above

CCCc1c(OCCCCc2nn[nH]n2)ccc(C(C)=O)c1O
active: [16] 23.9 µM | [7] 29.8 µM | [9] 21.1 µM and 54.5 µM
29.8 µM (active) and inactive: [8]
not listed: [12] | [13] | [17] | [18] | [19]
inactive: all other assays above

NC=O
not listed: [5] | [8] | [15] | [16] | [17] | [18] | [19]
inactive: all other assays above
